Measurements taken from PubChem BioAssay.
Activity calls are given as the source filed them.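 How the source made its calls, unless noted: active means compounds giving at least 50% inhibition in the cell-based MKP-3 phosphatase rescue imaging test; inactive means the rest.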

Target: Dual specificity protein phosphatase 6 (Homo sapiens) (UniProt Q16828)
Assay: DUSP6 inhibitors restoring Erk phosphorylation by chemical complementation, primary imaging in DUSP6-transfected HeLa (AID 609);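 further: phospho-Erk level distribution per well compared with pooled transfected vehicle control wells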
Conditions: HeLa MKP-3 transfected, phospho-Erk imaging KS statistic; at 10 µM; active compounds read high; cells stimulated with TPA for 15 min

Sequence of Dual specificity protein phosphatase 6 (Homo sapiens) (Q16828 whole entry, looked up): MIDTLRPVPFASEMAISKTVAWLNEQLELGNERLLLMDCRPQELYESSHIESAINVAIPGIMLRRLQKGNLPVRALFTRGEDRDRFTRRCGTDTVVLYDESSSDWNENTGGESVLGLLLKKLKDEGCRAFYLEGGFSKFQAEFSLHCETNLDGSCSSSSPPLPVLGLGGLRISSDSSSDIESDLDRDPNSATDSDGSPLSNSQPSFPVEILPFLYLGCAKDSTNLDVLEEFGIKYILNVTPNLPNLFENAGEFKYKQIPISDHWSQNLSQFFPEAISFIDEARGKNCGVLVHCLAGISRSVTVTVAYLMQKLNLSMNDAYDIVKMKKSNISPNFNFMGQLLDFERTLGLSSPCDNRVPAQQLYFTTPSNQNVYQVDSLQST

inhibition, inactive:
Cc1nnc(N2CCOCC2)c2ccccc12 1.63%
CCOc1ccc2c(c1)n([O-])c1c([n+]2=O)CCCC1 23.4%
C[N+]1(CCNC(=O)/C=N/O)CCCCC1 -0.624%
Cc1ccc(C(=O)NCCCNCCCNC(=O)c2ccc(C)nc2)cn1 3.56%
CCCCCOc1ccccc1C(=O)NCCCC(=O)O 19.4%
CCN(CC)c1nc(C)c2c(c1C#N)CC(C)(C)OC2 13.4%
Cn1ncc(N=Cc2ccccc2O)c1C(=O)N1CCOCC1 7.93%
CN1CCN(c2c3c(c(C#N)c4nc5ccccc5n24)CCCC3)CC1 5.95%
CC(C(=O)NC(=O)NCc1ccccc1)N1C(=O)c2ccccc2C1=O (stereo not given) -11.4%
COC(=O)c1cc(Br)c(=O)n(-c2cc(C)on2)c1 -2.91%
CCOC(=O)c1[nH]c2ccc(OC)cc2c1NC(=O)CCN1CCCC(C)C1 (stereo not given) 11.4%
COc1cccc(C(=O)c2sc(NC(C)C)nc2N)c1 -3.95%
CCOc1ccc(-c2nc(C#N)c(N3CCN(CC)CC3)o2)cc1 -2.69%
CCC(CC)n1[nH]c(=O)cc1N 7.73%
CC1(C)Cc2nc(NCCN3CCOCC3)c(C#N)cc2CO1 -0.233%
COc1ccc2nc(/N=C(\N)NC(=O)C(C)(C)C)nc(C)c2c1 9.91%
CC(C)CNc1nc2c(c(=O)n(C)c(=O)n2C)n1Cc1cccc(Br)c1 7.93%
COc1ccccc1C(=O)Nc1cc(Cl)ccc1O 9.42%
c1ccc(-n2ncc3c(N4CCCC4)ncnc32)cc1 7.42%
NC(=O)C1CCN(CCC(=O)Nc2ccc(Br)cc2)CC1 7.42%
CCCCC(=O)c1c(C)cc(C)[nH]c1=O 3.97%
C/C(NC(=O)c1cccs1)=C1\C(=O)C[C@@H]2[C@H]1C2(C)C 11.9%
CC1CCN(c2[nH]c(=S)c(C#N)c3c2CCCC3)CC1 1.42%
CCC(=O)Nc1ccc(-c2nnc(SCC(=O)NCC3CCCO3)n2C)cc1 (stereo not given) -2.09%
Cc1nnc(N2CCCCC2)c2ccccc12 18.4%
Cc1cccc(-n2ncc3c(NCCN4CCOCC4)ncnc32)c1 -2.59%
N#CCCN(C(=O)c1ccco1)c1ccccc1 1.42%
N#Cc1c(N)nc(SCC(=O)NCc2ccc3c(c2)OCO3)c(C#N)c1-c1cccs1 6.04%
CCC1CC2(C)NC(=O)c3c(sc4c3CC(C)(C)OC4)N2C1=O (stereo not given) 1.98%
C=CCN=C(C)C1=C(O)CCC1=O -2.09%
Cc1ccc(-n2ncc3c(NCc4cccnc4)ncnc32)c(C)c1 1.42%
Clc1ccc(COc2ccccn2)c(Cl)c1 23.8%
Cc1cc(=O)oc(C)c1C(=O)Nc1ccc2nsnc2c1 5.95%
O=C(C1CCCCC1)N1CCCn2c1nc1ccccc12 -0.233%
CCc1nc(NCC2CCCO2)c(C#N)c2c1COC(C)(C)C2 (stereo not given) 1.9e-07%
CCc1nc(N2CCOCC2)c(C#N)c2c1CCCC2 9.42%
CCc1cc(=O)oc2cc(C)c(CN3CCCC(C)C3)c(O)c12 (stereo not given) 12.7%
C=CCN=C(NC#N)SCCc1ccccc1 -5.62%
CCN(CC)CCN1C(=O)c2ccccc2NC1c1cc(OC)c(OC)c(OC)c1 (stereo not given) 3.49%
COc1ccc(C2C(C#N)=C(N)Oc3cc(C)n(CCN4CCOCC4)c(=O)c32)cc1OC (stereo not given) -10.1%

Target: Voltage-gated potassium channel subunit beta-2 (Rattus norvegicus) (UniProt P62483)
Sequence (P62483 whole entry, looked up): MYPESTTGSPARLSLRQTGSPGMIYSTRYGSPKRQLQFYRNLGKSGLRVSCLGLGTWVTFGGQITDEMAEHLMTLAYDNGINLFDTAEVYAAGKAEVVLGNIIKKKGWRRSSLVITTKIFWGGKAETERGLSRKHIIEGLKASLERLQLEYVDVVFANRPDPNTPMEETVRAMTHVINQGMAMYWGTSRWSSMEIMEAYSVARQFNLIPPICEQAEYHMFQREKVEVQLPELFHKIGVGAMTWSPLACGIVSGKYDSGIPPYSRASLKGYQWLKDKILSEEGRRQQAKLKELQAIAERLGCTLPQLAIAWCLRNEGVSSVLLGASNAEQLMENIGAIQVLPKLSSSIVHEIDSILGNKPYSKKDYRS
Assay: KvBeta enzyme negative modulators, primary screen, biochemical, NADPH fluorescence (AID 622;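 active means fluorescence slope higher than the sample average by over 3 SD, cut at about -0.22 in these data, passing the limit was not always enough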;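 further: slope of raw intensity against log time taken from 70 to 1610 s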)
Conditions: recombinant KvBeta, 4-cyanobenzaldehyde reduction, at 10 µM, active compounds read high

Fluorescence slope, inactive:
Cc1nnc(N2CCOCC2)c2ccccc12 -0.472
CCOc1ccc2c(c1)n([O-])c1c([n+]2=O)CCCC1 -0.4
C[N+]1(CCNC(=O)/C=N/O)CCCCC1 -0.42
Cc1ccc(C(=O)NCCCNCCCNC(=O)c2ccc(C)nc2)cn1 -0.471
CCCCCOc1ccccc1C(=O)NCCCC(=O)O -0.463
CCN(CC)c1nc(C)c2c(c1C#N)CC(C)(C)OC2 -0.462
Cn1ncc(N=Cc2ccccc2O)c1C(=O)N1CCOCC1 -0.486
CN1CCN(c2c3c(c(C#N)c4nc5ccccc5n24)CCCC3)CC1 -0.35
CC(C(=O)NC(=O)NCc1ccccc1)N1C(=O)c2ccccc2C1=O (stereo not given) -0.461
COC(=O)c1cc(Br)c(=O)n(-c2cc(C)on2)c1 -0.438
CCOC(=O)c1[nH]c2ccc(OC)cc2c1NC(=O)CCN1CCCC(C)C1 (stereo not given) -0.351
COc1cccc(C(=O)c2sc(NC(C)C)nc2N)c1 -0.496
CCOc1ccc(-c2nc(C#N)c(N3CCN(CC)CC3)o2)cc1 -0.498
CCC(CC)n1[nH]c(=O)cc1N -0.46
CC1(C)Cc2nc(NCCN3CCOCC3)c(C#N)cc2CO1 -0.486
COc1ccc2nc(/N=C(\N)NC(=O)C(C)(C)C)nc(C)c2c1 -0.361
CC(C)CNc1nc2c(c(=O)n(C)c(=O)n2C)n1Cc1cccc(Br)c1 -0.498
COc1ccccc1C(=O)Nc1cc(Cl)ccc1O -0.431
c1ccc(-n2ncc3c(N4CCCC4)ncnc32)cc1 -0.378
NC(=O)C1CCN(CCC(=O)Nc2ccc(Br)cc2)CC1 -0.426
CCCCC(=O)c1c(C)cc(C)[nH]c1=O -0.482
C/C(NC(=O)c1cccs1)=C1\C(=O)C[C@@H]2[C@H]1C2(C)C -0.392
CC1CCN(c2[nH]c(=S)c(C#N)c3c2CCCC3)CC1 -0.469
CCC(=O)Nc1ccc(-c2nnc(SCC(=O)NCC3CCCO3)n2C)cc1 (stereo not given) -0.5
Cc1nnc(N2CCCCC2)c2ccccc12 -0.507
Cc1cccc(-n2ncc3c(NCCN4CCOCC4)ncnc32)c1 -0.397
N#CCCN(C(=O)c1ccco1)c1ccccc1 -0.462
N#Cc1c(N)nc(SCC(=O)NCc2ccc3c(c2)OCO3)c(C#N)c1-c1cccs1 -0.493
CCC1CC2(C)NC(=O)c3c(sc4c3CC(C)(C)OC4)N2C1=O (stereo not given) -0.397
C=CCN=C(C)C1=C(O)CCC1=O -0.445
Cc1ccc(-n2ncc3c(NCc4cccnc4)ncnc32)c(C)c1 -0.325
Clc1ccc(COc2ccccn2)c(Cl)c1 -0.387
Cc1cc(=O)oc(C)c1C(=O)Nc1ccc2nsnc2c1 -0.278
O=C(C1CCCCC1)N1CCCn2c1nc1ccccc12 -0.481
CCc1nc(NCC2CCCO2)c(C#N)c2c1COC(C)(C)C2 (stereo not given) -0.316
CCc1nc(N2CCOCC2)c(C#N)c2c1CCCC2 -0.482
CCc1cc(=O)oc2cc(C)c(CN3CCCC(C)C3)c(O)c12 (stereo not given) -0.486
C=CCN=C(NC#N)SCCc1ccccc1 -0.498
CCN(CC)CCN1C(=O)c2ccccc2NC1c1cc(OC)c(OC)c(OC)c1 (stereo not given) -0.0732
COc1ccc(C2C(C#N)=C(N)Oc3cc(C)n(CCN4CCOCC4)c(=O)c32)cc1OC (stereo not given) -0.468
